In the library only some 3.2% were active in any assay of this set; here they are far more common.
CendR NRP1 mod: modulators of CendR peptide binding to NRP-1, primary screen, biochemical, fluorescence polarization, uHTS | FAM-RPARPAR peptide binding to NRP-1 | AID 602438, 2012 | inhibition, % at 25 µM | actives 0.85% (n = 360,000) | Neuropilin-1 (Homo sapiens), O14786;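 active = inhibition or corrected inhibition above about 18%, plus a signal ratio from 0.5 to 1.5, limit read from the data, passing the limit was not always enough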
MEKK2mut PB1 HTS: MEK5 binding signal on mutant MEKK2 PB1, primary screen, biochemical, multiplex bead flow cytometry, Alexa488-MEK5; Alexa488-MEK5 binding to MEKK2 mutant; percent response, % at 10 µM; actives 0.35% (n = 290,000); in the data active = percent response above about 24%, passing the limit was not always enough
SKN-1 block: suppressors of acrylamide-induced Pgst-4::GFP reporter in worms, primary screen, SKN-1 inhibitor project, whole organism, uHTS, GFP/RFP fluorescence ratio, strain VP596 | inhibition, % at 21.8 µM | actives 0.49% (n = 360,000) | AID 624304, 2012 | C. elegans VP596 Pgst-4::GFP/RFP ratio, 24 h;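 active = interference check ratio from 0.5 to 1.5 plus GFP to RFP signal ratio inhibition reaching or exceeding a fixed threshold, cut at about 30% in these data, passing the limit was not always enough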
MEKK3 PB1 HTS: modulators of MEKK3-MEK5 PB1 binding, primary screen, biochemical, wildtype MEKK3, multiplex bead flow cytometry, Alexa488-MEK5; actives 1.4% (n = 290,000); Mitogen-activated protein kinase kinase kinase 3 (Homo sapiens), Q99759; bead-based flow cytometry, Alexa488-MEK5 binding to MEKK3; actives lie on both sides; 0 = blocked by unlabeled MEK5, 100 = vehicle; binding response (% of control), % at 10 µM;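 active = binding response more than 3 SD above or below the average of its plate-row segment, actives on both sides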;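 also: Alexa488 bead fluorescence after subtracting the streptavidin-only scavenger bead signal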
Target sequence (Q99759 whole entry, looked up): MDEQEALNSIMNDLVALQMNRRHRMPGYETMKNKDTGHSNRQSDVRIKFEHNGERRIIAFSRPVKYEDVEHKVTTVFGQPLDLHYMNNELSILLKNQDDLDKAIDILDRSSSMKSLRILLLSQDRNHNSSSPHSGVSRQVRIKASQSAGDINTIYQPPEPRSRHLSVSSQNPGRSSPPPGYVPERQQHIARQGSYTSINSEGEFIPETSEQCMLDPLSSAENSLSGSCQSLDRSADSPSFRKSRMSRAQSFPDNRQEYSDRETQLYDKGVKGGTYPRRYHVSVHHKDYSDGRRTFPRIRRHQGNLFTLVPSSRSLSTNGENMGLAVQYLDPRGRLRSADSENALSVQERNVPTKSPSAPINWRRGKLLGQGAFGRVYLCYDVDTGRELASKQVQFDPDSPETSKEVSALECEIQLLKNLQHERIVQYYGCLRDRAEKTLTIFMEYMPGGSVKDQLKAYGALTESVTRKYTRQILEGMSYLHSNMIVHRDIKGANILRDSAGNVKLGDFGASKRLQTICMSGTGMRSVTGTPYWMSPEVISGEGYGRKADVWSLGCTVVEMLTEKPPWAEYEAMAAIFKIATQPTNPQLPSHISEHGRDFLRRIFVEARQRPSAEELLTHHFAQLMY
MEKK2wt PB1 HTS: modulators of MEK5 binding to wildtype MEKK2, primary screen, biochemical, multiplex bead flow cytometry, Alexa488-MEK5 | binding response (% of control), % at 10 µM | AID 1531, 2009 | actives 1.1% (n = 290,000) | Alexa488-MEK5 binding to MEKK2 WT; actives lie on both sides; in the data active = binding response below about 67% or above about 130%
MEKK2wt confirm: modulators of MEK5 binding to wildtype MEKK2, confirmation, biochemical, single concentration, multiplex bead flow cytometry | actives 2.4% (n = 5,900) | binding response (% of control), % at 10 µM | AID 1892, 2009 | Alexa488-MEK5 binding to MEKK2 WT; actives lie on both sides | shares compounds with MEKK3 PB1 HTS; in the data active = binding response below about 16% or above about 210%; inactive = in between
MEKK2mut confirm: mutant MEKK2 PB1-MEK5 binding signal retest – biochemical, single concentration, multiplex bead flow cytometry, confirmation | actives 2% (n = 5,900) | Alexa488-MEK5 binding to MEKK2 mutant | shares compounds with MEKK3 PB1 HTS | percent response, % at 10 µM; in the data active = percent response mostly above about 71%, no sharp cut-off; inactive = mostly below about 38%;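 also: higher means compound restores mutant binding toward wildtype level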
MEKK3 confirm: MEKK3 wild-type PB1 binding to MEK5, inhibitors, confirmation, biochemical, bead multiplex flow cytometry, single concentration, wildtype; Alexa488-MEK5 binding to MEKK3; active compounds read low; shares compounds with MEKK3 PB1 HTS; binding response (% of control), % at 10 µM; actives 1.8% (n = 5,900); AID 1894, 2009;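 active = binding response below 72% of control, or above a set upper limit, though filed actives all read lower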;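 also: lower values mean stronger disruption of MEK5 binding to MEKK3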
Large screens that a line does not name were inactive (follow-up assays come after a bar, where shown); ! = not active in a repeat; [ ] = remark or other dose.

Cc1cc(Cl)ccc1OCC(=O)NC(=S)Nc1ccccc1N1CCOCC1	MEKK3 PB1 HTS 148 | MEKK2wt confirm inactive | MEKK2mut confirm inactive | MEKK3 confirm inactive
CCCC1=Nc2cc(C(=O)NCCCOCC)ccc2Sc2ccccc21	none
CCc1nc2c(OCC3COc4ccccc4O3)cccn2c1N(C)C(=O)c1cccs1 (stereo not drawn)	none (no result: MEKK2mut PB1 HTS, MEKK3 PB1 HTS, MEKK2wt PB1 HTS)
CCCCN1C(=O)C(=O)N(CC(=O)c2cc(C)n(-c3cc(C)on3)c2C)C1=O	none (no result: MEKK2mut PB1 HTS, MEKK3 PB1 HTS, MEKK2wt PB1 HTS)
OC1(c2cccc(C(F)(F)F)c2)CCN(CCN2CCCCC2)CC1	MEKK2wt PB1 HTS 140 | MEKK2wt confirm inactive | MEKK2mut confirm inactive | MEKK3 confirm inactive
COc1ccc(OCc2nnc(SC(C)C(=O)Nc3ccc(N4CCOCC4)cc3)n2C)cc1 (stereo not drawn)	none (no result: MEKK2mut PB1 HTS, MEKK3 PB1 HTS, MEKK2wt PB1 HTS)
O=C(NC1CC1)c1sc2ccccc2c1Cl	none
O=c1c2c([nH]n1-c1ccccc1)C[C@@H](C1CCCCC1)O[C@H]2c1ccc(F)cc1	none (no result: MEKK2mut PB1 HTS, MEKK3 PB1 HTS, MEKK2wt PB1 HTS)
CCc1ccc(C(=O)COC(=O)c2cccnc2Cl)cc1	MEKK3 PB1 HTS 72[inhibitor] | MEKK2wt confirm inactive | MEKK2mut confirm inactive | MEKK3 confirm inactive
O=C(/C=C/c1ccc(Cl)c(Cl)c1)NCCCn1ccnc1	none
Cc1ccc2ccccc2c1C(O)c1ncc(-c2ccccc2Cl)[nH]1 (stereo not drawn)	none (no result: MEKK2mut PB1 HTS, MEKK3 PB1 HTS, MEKK2wt PB1 HTS)
COC(=O)c1ccnc(/C=N/O)c1	MEKK3 PB1 HTS 80[inhibitor] | MEKK2wt confirm inactive | MEKK2mut confirm inactive | MEKK3 confirm inactive
O=C(CCSCc1cccc(Cl)c1)NCCc1ccccc1	MEKK3 PB1 HTS 134 | MEKK2wt confirm inactive | MEKK2mut confirm inactive | MEKK3 confirm inactive
O=C(NCc1ccco1)c1cc2cc(Br)ccc2o1	none
O=C(Nc1cccc(Cl)c1)N1CCN(C/C=C/c2ccccc2)CC1	MEKK2wt PB1 HTS 139 | MEKK2wt confirm inactive | MEKK2mut confirm inactive | MEKK3 confirm inactive
COC(=O)CC1C(=O)NCCN1C(=O)CSc1nnc(Nc2ccc(C)cc2)s1 (stereo not drawn)	none
Cn1ccnc1C(=O)C1CCCN(Cc2cn[nH]c2-c2ccc(-c3ccccc3)cc2)C1 (stereo not drawn)	MEKK2wt PB1 HTS 148 | MEKK2wt confirm inactive | MEKK2mut confirm inactive | MEKK3 confirm inactive
Cn1c(=O)oc2cc(S(=O)(=O)Nc3ccccc3)ccc21	none
COCCNC(=O)CNC(=O)c1nn(-c2ccc(OC)c(Cl)c2)c(=O)c2ccccc12	MEKK3 PB1 HTS 143, MEKK2wt PB1 HTS 135 | MEKK2wt confirm inactive | MEKK2mut confirm inactive | MEKK3 confirm inactive
CNc1cncc(-c2cccc(NS(C)(=O)=O)c2)n1	none (no result: MEKK2mut PB1 HTS, MEKK3 PB1 HTS, MEKK2wt PB1 HTS)
Cc1ccc(C)c(S(=O)(=O)NCc2cccnc2)c1	none
CCOc1ccc(/C=C2\SC(=S)N(Nc3ccccc3)C2=O)cc1OC	MEKK3 PB1 HTS 128 | MEKK2wt confirm inactive | MEKK2mut confirm inactive | MEKK3 confirm inactive
COc1ccc(S(=O)(=O)NC(C)C)cc1C(=O)N1CCOCC1	MEKK2wt PB1 HTS -2.0[inhibitor] | MEKK2wt confirm inactive | MEKK2mut confirm inactive | MEKK3 confirm inactive
CCOC(=O)Nc1cc(Br)c2c(c1)OCCO2	MEKK3 PB1 HTS 0.0[inhibitor], MEKK2wt PB1 HTS -4.0[inhibitor] | MEKK2wt confirm inactive | MEKK2mut confirm inactive | MEKK3 confirm inactive
Cc1ccc(C(C(=O)NC2CCCC2)N(Cc2ccc(F)cc2)C(=O)c2csnn2)o1 (stereo not drawn)	MEKK3 PB1 HTS 3.0[inhibitor], MEKK2wt PB1 HTS 3.0[inhibitor] | MEKK2wt confirm inactive | MEKK2mut confirm inactive | MEKK3 confirm inactive
O=C(CCn1nc(-c2ccc(Cl)cc2)ccc1=O)NCCCN1CCCCCC1	MEKK2mut PB1 HTS 50, MEKK2wt PB1 HTS 193 | MEKK2wt confirm inactive | MEKK2mut confirm inactive | MEKK3 confirm inactive
CC(C)Oc1ccc(CNC(=O)C2CCCN(S(=O)(=O)N3CCOCC3)C2)cc1 (stereo not drawn)	none
Fc1ccc(C(c2ccc(F)cc2)N2CCN(C/C=C/c3ccccc3)CC2)cc1	MEKK2mut PB1 HTS 26!, MEKK2wt PB1 HTS 210! | MEKK2wt confirm inactive | MEKK2mut confirm inactive | MEKK3 confirm inactive
Cc1ccc(CSc2nc3c(c(=O)[nH]2)CCC3)cc1	none
OCC1OC2C(NC(=S)N2c2ccccc2)C(O)C1O (stereo not drawn)	none (no result: MEKK2mut PB1 HTS, MEKK3 PB1 HTS, MEKK2wt PB1 HTS)
CCOC(=O)c1sc(NC(=O)c2ccc(Cl)s2)cc1C	none
COc1ccc(Oc2nc3c(c(=O)n(C)c(=O)n3C)n2Cc2ccccc2)cc1	none
CCOc1ccc(CCNC(=O)C2CCC(=O)N2CCc2ccccc2)cc1OCC (stereo not drawn)	MEKK3 PB1 HTS 2.0[inhibitor], MEKK2wt PB1 HTS -1.0[inhibitor] | MEKK2wt confirm inactive | MEKK2mut confirm inactive | MEKK3 confirm inactive
COc1ccc(C(=O)Nc2ccc(NC(=O)c3cccs3)cc2)cc1Cl	MEKK3 PB1 HTS 130 | MEKK2wt confirm inactive | MEKK2mut confirm inactive | MEKK3 confirm inactive
O=C1Nc2ccccc2C(O)(C(=O)NCc2ccc3c(c2)OCO3)N1c1ccccc1 (stereo not drawn)	none
COc1ccc(C(=O)CC(c2ccccc2)S(=O)(=O)c2ccc(C)cc2)cc1 (stereo not drawn)	none (no result: CendR NRP1 mod, SKN-1 block)
CC(C)CNC(=O)COC(=O)CNC(=O)c1cc(Cl)cc([N+](=O)[O-])c1	MEKK3 PB1 HTS 149 | MEKK2wt confirm inactive | MEKK2mut confirm inactive | MEKK3 confirm inactive
CC[n+]1c(/C=C/N(C)c2ccccc2)n(-c2ccccc2)c2ccc(-c3nc4ccccc4s3)cc21	MEKK2mut PB1 HTS 140, MEKK2wt PB1 HTS 328 | MEKK2wt confirm 262 | MEKK2mut confirm 117 | MEKK3 confirm inactive
